Among the data in publication PMC9838217, “Structure of SALL4 zinc finger domain reveals link between AT-rich DNA binding and Okihiro syndrome” are binding signal values, retold here.

Residue numbers refer to the chain shown, from its start.

Test in all cases: HT-SELEX; high values mean tight binding
What all share (details): protein: recombinant; vector His6-GST; dsDNA, one strand shown

In experiment [1] the target is T1, SALL4 ZFC4 WT (HT-SELEX) (Mus musculus, UniProt Q8BX22 870-940).
T1 sequence: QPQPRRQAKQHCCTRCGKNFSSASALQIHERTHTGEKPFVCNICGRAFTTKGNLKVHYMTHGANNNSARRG
The essentials: (§1)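 Purified recombinant mouse SALL4 zinc finger cluster 4 (residues 870–940, 1 µg) and library DNA (1.5 µg first cycle, 200 ng later) were incubated for 10 min at room temperature in 100 µl of 10 mM Tris–HCl pH 7.5, 50 mM NaCl, poly(dI-dC) and DTT. After Ni2+ bead capture and up to 6 triplicate cycles of selection, DNA was MiSeq-sequenced and scanned for 6-mers. Binding signal is the fold change in each canonical k-mer's read fraction relative to the initial random library.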

Experiment [2] deals with T2, SALL4 ZFC4 R900W (HT-SELEX) (Mus musculus, UniProt Q8BX22 870-940, R900W).
T2 sequence: T1 sequence with R31W
The essentials: as §1

For experiment [3], the target named is T3, SALL4 ZFC4 G921D (HT-SELEX) (Mus musculus, UniProt Q8BX22 870-940, G921D).
T3 sequence: T1 sequence with G52D
In outline:
as §1

Regarding CGAAAG, the binding signal came out at 0.614 ± 0.0288 fold-change vs cycle 0 in experiment [1], 0.735 ± 0.037 fold-change vs cycle 0 in experiment [2] and 0.79 ± 0.0572 fold-change vs cycle 0 in experiment [3].

As to CGTCAG, the binding signal in experiment [1] was determined as 0.341 ± 0.0358 fold-change vs cycle 0; in experiment [2], 0.427 ± 0.0193 fold-change vs cycle 0; in experiment [3] it was 0.535 ± 0.0656 fold-change vs cycle 0.

With ACTAAC, the values for the binding signal in experiment [1], in experiment [2] and in experiment [3] were 1.38 ± 0.0461 fold-change vs cycle 0, 1.53 ± 0.0676 fold-change vs cycle 0 and 1.43 ± 0.0927 fold-change vs cycle 0, respectively.

Take ACAGAA: the binding signal came to 1.26 ± 0.036 fold-change vs cycle 0 in experiment [1], 1.37 ± 0.0837 fold-change vs cycle 0 in experiment [2] and 1.3 ± 0.0881 fold-change vs cycle 0 in experiment [3].

Take ATTGAC: the results for the binding signal in experiment [1], in experiment [2] and in experiment [3] were 1.17 ± 0.0362 fold-change vs cycle 0, 1.31 ± 0.032 fold-change vs cycle 0 and 1.3 ± 0.0284 fold-change vs cycle 0, respectively.

With CCCATA, the values for the binding signal in experiment [1], in experiment [2] and in experiment [3] were 0.844 ± 0.0635 fold-change vs cycle 0, 0.917 ± 0.0435 fold-change vs cycle 0 and 0.905 ± 0.0367 fold-change vs cycle 0, respectively.

CCAAGC: the figures for the binding signal in experiment [1], in experiment [2] and in experiment [3] were 0.327 ± 0.034 fold-change vs cycle 0, 0.384 ± 0.0115 fold-change vs cycle 0 and 0.516 ± 0.0505 fold-change vs cycle 0, respectively.

Take ACCAGT: the binding signal stood at 0.8 ± 0.0267 fold-change vs cycle 0 in experiment [1], 0.969 ± 0.0358 fold-change vs cycle 0 in experiment [2] and 0.994 ± 0.0294 fold-change vs cycle 0 in experiment [3].

Regarding AACGTA, the binding signal in experiment [1] was 1.18 ± 0.0508 fold-change vs cycle 0; in experiment [2], 1.3 ± 0.0339 fold-change vs cycle 0; in experiment [3], 1.23 ± 0.0704 fold-change vs cycle 0.

Regarding ACTCAC, the binding signal in experiment [1] came out at 0.877 ± 0.0278 fold-change vs cycle 0; in experiment [2], 0.97 ± 0.0118 fold-change vs cycle 0; in experiment [3] it was 1.02 ± 0.0114 fold-change vs cycle 0.

As to AACATG, the results for the binding signal in experiment [1], in experiment [2] and in experiment [3] were 1.25 ± 0.0212 fold-change vs cycle 0, 1.38 ± 0.0255 fold-change vs cycle 0 and 1.32 ± 0.0877 fold-change vs cycle 0, respectively.

CCATGC: the binding signal in experiment [1] was 0.345 ± 0.0259 fold-change vs cycle 0; in experiment [2], 0.399 ± 0.0174 fold-change vs cycle 0; in experiment [3] it was 0.514 ± 0.0663 fold-change vs cycle 0.

Take ATGAAA: the binding signal in experiment [1] amounted to 2.91 ± 0.152 fold-change vs cycle 0; in experiment [2], 1.98 ± 0.0876 fold-change vs cycle 0; in experiment [3], 1.79 ± 0.147 fold-change vs cycle 0.

Consider CGCTAA, for which the figures for the binding signal in experiment [1], in experiment [2] and in experiment [3] were 0.488 ± 0.0307 fold-change vs cycle 0, 0.562 ± 0.0185 fold-change vs cycle 0 and 0.667 ± 0.039 fold-change vs cycle 0, respectively.

With ATTACC, the binding signal in experiment [1] is 1.49 ± 0.0761 fold-change vs cycle 0; in experiment [2] it was 1.51 ± 0.105 fold-change vs cycle 0; in experiment [3], 1.43 ± 0.105 fold-change vs cycle 0.

As for ATTCTG, the binding signal in experiment [1] amounted to 1.27 ± 0.0284 fold-change vs cycle 0; in experiment [2], 1.35 ± 0.0356 fold-change vs cycle 0; in experiment [3] it was 1.28 ± 0.0492 fold-change vs cycle 0.

As to GAGCTA, the binding signal was 0.677 ± 0.0225 fold-change vs cycle 0 in experiment [1], 0.747 ± 0.0353 fold-change vs cycle 0 in experiment [2] and 0.858 ± 0.0136 fold-change vs cycle 0 in experiment [3].

Turning to TAGAAA, the values for the binding signal in experiment [1], in experiment [2] and in experiment [3] were 2.03 ± 0.103 fold-change vs cycle 0, 1.91 ± 0.061 fold-change vs cycle 0 and 1.69 ± 0.141 fold-change vs cycle 0, respectively.

Turning to ATCAGC, the binding signal came out at 0.664 ± 0.0167 fold-change vs cycle 0 in experiment [1], 0.738 ± 0.048 fold-change vs cycle 0 in experiment [2] and 0.836 ± 0.0337 fold-change vs cycle 0 in experiment [3].

Regarding TCTAAA, the binding signal in experiment [1] was found to be 1.79 ± 0.0986 fold-change vs cycle 0; in experiment [2] it was 1.85 ± 0.144 fold-change vs cycle 0; in experiment [3] it was 1.67 ± 0.161 fold-change vs cycle 0.

Turning to GCCTAC, the binding signal stood at 0.304 ± 0.0224 fold-change vs cycle 0 in experiment [1], 0.368 ± 0.00435 fold-change vs cycle 0 in experiment [2] and 0.499 ± 0.0602 fold-change vs cycle 0 in experiment [3].

Consider AGCGAT, for which the binding signal in experiment [1] was found to be 0.553 ± 0.0342 fold-change vs cycle 0; in experiment [2], 0.644 ± 0.0243 fold-change vs cycle 0; in experiment [3], 0.766 ± 0.0387 fold-change vs cycle 0.

For CGATAA, the binding signal came out at 1.17 ± 0.0894 fold-change vs cycle 0 in experiment [1], 1.19 ± 0.0909 fold-change vs cycle 0 in experiment [2] and 1.15 ± 0.0473 fold-change vs cycle 0 in experiment [3].

In the case of ATTTAG, the binding signal was 1.79 ± 0.0993 fold-change vs cycle 0 in experiment [1], 1.83 ± 0.0928 fold-change vs cycle 0 in experiment [2] and 1.64 ± 0.15 fold-change vs cycle 0 in experiment [3].

With AACTGG, the binding signal came out at 0.7531 ± 0.00684 fold-change vs cycle 0 in experiment [1], 0.889 ± 0.0264 fold-change vs cycle 0 in experiment [2] and 0.904 ± 0.0346 fold-change vs cycle 0 in experiment [3].

For CAGTAA, the values for the binding signal in experiment [1], in experiment [2] and in experiment [3] were 1.35 ± 0.0452 fold-change vs cycle 0, 1.48 ± 0.063 fold-change vs cycle 0 and 1.37 ± 0.109 fold-change vs cycle 0, respectively.

Regarding ACTGAA, the binding signal is 1.38 ± 0.0494 fold-change vs cycle 0 in experiment [1], 1.5 ± 0.11 fold-change vs cycle 0 in experiment [2] and 1.39 ± 0.103 fold-change vs cycle 0 in experiment [3].

Turning to AGGTGC, the binding signal in experiment [1] was 0.324 ± 0.00829 fold-change vs cycle 0; in experiment [2] it was 0.389 ± 0.0132 fold-change vs cycle 0; in experiment [3], 0.519 ± 0.0738 fold-change vs cycle 0.

On to ACCTCT, for which the binding signal in experiment [1] was found to be 0.859 ± 0.0231 fold-change vs cycle 0; in experiment [2], 0.978 ± 0.0308 fold-change vs cycle 0; in experiment [3], 1.02 ± 0.0211 fold-change vs cycle 0.

CAGCAC: the binding signal stood at 0.3 ± 0.0076 fold-change vs cycle 0 in experiment [1], 0.335 ± 0.0156 fold-change vs cycle 0 in experiment [2] and 0.476 ± 0.0603 fold-change vs cycle 0 in experiment [3].
